Measurements taken from PubChem BioAssay (EPA / NIEHS).
Results filed as inconclusive are left out. Activity calls are given as the source filed them. Rule for the calls, unless noted: active = hit-call score of the fitted dose curve at least 0.9, where 1 is the maximum; inactive = score below 0.9.

How the values were obtained:
[1] = CCTE_Mundy_HCI_Cortical_Synap_Neur_Matur_NeuriteCount: CCTE's Synaptogenesis and Neurite Maturation Assay in rat cortical cells for Neurite Count, Mundy Lab (AID 2284222);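 for outcome: exposure from day 7 to day 12 in vitro with readout at day 12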
How it was run: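 Chemical exposure runs DIV 7–12 in rat cortical cultures, glia suppressed by AraC at DIV 5; measurement is at DIV 12. Imaging-derived neurite counts are fitted against DMSO baseline.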

[2] = CCTE_Mundy_HCI_Cortical_Synap_Neur_Matur_CellBodySpotCount: CCTE's Synaptogenesis and Neurite Maturation Assay in rat cortical cells for Cell Body Spot Count, Mundy Lab (AID 2284223)
How it was run: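 Synapse number at neuronal cell bodies was quantified as synaptophysin puncta per neuron in rat cortical cultures exposed from DIV 7 to DIV 12. Values were normalised to DMSO.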

[3] = CCTE_Mundy_HCI_hNP1_Pro_ResponderAvgInten: CCTE's Proliferation Assay in human neuroprogenitor cells, Mundy Lab (AID 2284224; active = hit-call score of the fitted dose curve at least 0.9, where 1 is the maximum;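 note: human neural progenitor cells hNP1 derived from WA09 embryonic stem cells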)
How it was run: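 Proliferation read as average intensity of BrdU-positive cells, imaged at 26.25 h post-dosing: chemical exposure started after 40–44 h culture, BrdU during final 4 h, paraformaldehyde fixation. Positive-direction fit relative to DMSO.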

[4] = BSK_BT_PBMCCytotoxicity: PBMC Cytotoxicity Assessment in the BioMAP Diversity Plus: BT Assay (AID 2284225); conditions: primary human B cells with PBMC
How it was run: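 75,000 cells/well; cpd 1 h → SEB + TSST-1 (20 ng/mL final each) → 90 h → Alamar Blue 6 h → fluor. 546/580 nm. DMSO = neg. control/baseline.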

[5] = read-out: Secreted IgG (sIgG), gene 3500; experiment: BSK_BT_sIgG: BioMAP Diversity Plus: BT Assay for Secreted IgG (sIgG) Biomarker Activity (AID 2284226); conditions: primary human B cells with PBMC
Description: BSK_BT is a cell-based, multiplexed-readout assay that uses B cell and peripheral blood mononuclear cells, a human vascular primary cell co-culture, with measurements taken at 24 hours after chemical dosing in a microplate: 96-well plate.BSK_BT_sIgG is an assay component measured in the BSK_BT assay. It measures secreted IgG related to regulation of gene expression using ELISA technology.Data from the assay component BSK_BT_sIgG was analyzed at the endpoint, BSK_BT_sIgG, in the positive analysis fitting direction relative to DMSO as the negative control and baseline of activity. Using a type of cytokine quantitation reporter, gain or loss-of-signal activity can be used to understand protein changes. To generalize the intended target to other relatable targets, this assay endpoint is annotated to the 'immunoglobulin' intended target family, where the subfamily is 'IgG'.
(§1) The levels of cell surface (or secreted, indicated by the prefix "s") biomarker endpoints were measured by ELISA. Overt cytotoxicity to cells in confluent adherent cultures (all systems other than the BT system) was assessed by measuring total protein levels using sulforhodamine B (SRB) staining in parallel cultures at the time of biomarker measurements, indicated as SRB endpoints. For proliferation assays for adherent cell types, individual cell types are cultured at sub-confluence and relative cell numbers quantified by SRB staining at time points optimized for each system (48 h: 3C and CASM3C systems; 72 h: BT and HDF3CGF systems; 96 h: SAg system). SRB was performed by staining cells with 0.1% SRB after fixation with 10% TCA and reading wells at 560 nm.Viability and proliferation of PBMC (T cells) was quantified by Alamar Blue reduction for the SAg and BT systems. […] Then, Alamar Blue (20 uL/well) (Invitrogen, Cat DAL1100) was added for 6 h, and the plates were read with a fluorescence microplate reader at 546/580 nm (excitation/emission). […] Plates were read after 6 h.

[6] = BSK_BT_Bcell_Proliferation: Viability Assessment in the BioMAP Diversity Plus: BT Assay for B cell Proliferation (AID 2284227); conditions: primary human B cells with PBMC
How it was run: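 SRB-based protein staining (0.1% SRB after 10% TCA fixation, 560 nm) quantifies proliferation in human B cells co-cultured with PBMC, 72 h post-dosing, with signal gain scored relative to DMSO negative control.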

[7] = read-out: Interleukin 6 (IL6), IL6 (gene 3569); experiment: BSK_BT_xIL6: BioMAP Diversity Plus: BT Assay for Interleukin 6 (IL6) Biomarker Activity (AID 2284228); conditions: primary human B cells with PBMC
Description: BSK_BT is a cell-based, multiplexed-readout assay that uses B cell and peripheral blood mononuclear cells, a human vascular primary cell co-culture, with measurements taken at 24 hours after chemical dosing in a microplate: 96-well plate.BSK_BT_xIL6 is an assay component measured in the BSK_BT assay. It measures secreted IL-6 related to regulation of gene expression using LumineX xMAP technology.Data from the assay component BSK_BT_xIL6 was analyzed at the endpoint, BSK_BT_xIL6, in the positive analysis fitting direction relative to DMSO as the negative control and baseline of activity. Using a type of cytokine quantitation reporter, gain or loss-of-signal activity can be used to understand protein changes. To generalize the intended target to other relatable targets, this assay endpoint is annotated to the 'cytokine' intended target family, where the subfamily is 'interleukins'.
as §1

[8] = CCTE_Mundy_HCI_hN2_NOG_NeuriteCount: CCTE's Neurite Outgrowth Assay in human hN2 cells for Neurite Count, Mundy Lab (AID 2284219; active = hit-call score of the fitted dose curve at least 0.9, where 1 is the maximum)
How it was run: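 In this morphology assay, hNP1-derived neurons received test chemical 2 h post-plating and were fixed two days later in warm paraformaldehyde/sucrose containing Hoechst 33342. Neurites, labelled by rabbit anti-βIII-tubulin (1:800) and Alexa Fluor-488 (1:500), were counted automatically.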

[9] = CCTE_Mundy_HCI_hN2_NOG_NeuriteLength: CCTE's Neurite Outgrowth Assay in human hN2 cells for Neurite Length, Mundy Lab (AID 2284220; active = hit-call score of the fitted dose curve at least 0.9, where 1 is the maximum)
How it was run: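 Read-out is neurite length from high-content imaging of βIII-tubulin/Alexa Fluor-488-labelled neurons, referenced to DMSO controls.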

[10] = CCTE_Mundy_HCI_hN2_NOG_NeuronCount: CCTE's Neurite Outgrowth Assay in human hN2 cells for Neuron Count, Mundy Lab (AID 2284221; active = hit-call score of the fitted dose curve at least 0.9, where 1 is the maximum)
How it was run: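 Read-out is the number of betaIII-tubulin-positive neurons imaged by automated high-content analysis, with DMSO as negative control.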

Question: With `CCCN(CCC)C(=O)SCC` as the molecule, how does the outcome [1] read?
Answer: Its outcome is “inactive”.

Question: And the outcome [2]?
Answer: Its outcome is “inactive”.

Question: And the outcome [3]?
Answer: The outcome was “inactive”.

Question: For `COCCO`, which outcome [4] is on record?
Answer: The outcome was “inactive”.

Question: What about the outcome [5] of the same molecule?
Answer: The outcome was “inactive”.

Question: What about the outcome [6] of the same molecule?
Answer: Its outcome is “inactive”.

Question: And the outcome [7]?
Answer: Its outcome is “inactive”.

Question: For `S=C(S)NCCNC(=S)S.[Mn+2].[S-]C([S-])=NCCN=C([S-])[S-].[Zn+2]`, which outcome [1] is on record?
Answer: Its outcome is “inactive”.

Question: What about the outcome [2] of the same molecule?
Answer: Its outcome is “inactive”.

Question: With `C#CCOC(=O)[C@@H](C)Oc1ccc(Oc2ncc(Cl)cc2F)cc1` as the molecule, how does the outcome [1] read?
Answer: Its outcome is “inactive”.

Question: What about the outcome [2] of the same molecule?
Answer: The outcome was “inactive”.

Question: And the AC50 [3]?
Answer: The AC50 was 50 µM (active).

Question: With `CCN(CC)C(=O)c1cccc(C)c1` as the molecule, how does the outcome [1] read?
Answer: The outcome was “inactive”.

Question: And the outcome [2]?
Answer: Its outcome is “inactive”.

Question: What about the outcome [3] of the same molecule?
Answer: The outcome was “inactive”.

Question: Which AC50 [8] does the source give for `CC(C)(c1ccc(O)cc1)c1ccc(O)cc1` here?
Answer: The AC50 was 77.3 µM (active).

Question: And the AC50 [9]?
Answer: Its AC50 is 78.8 µM (active).

Question: And the AC50 [10]?
Answer: The AC50 was 50 µM (active).

Question: And the outcome [2]?
Answer: Its outcome is “inactive”.

Question: And the outcome [3]?
Answer: Its outcome is “inactive”.

Question: Which results are given for `CSC(=O)c1cccc2nnsc12`?
Answer: outcome [1]: inactive; outcome [2]: inactive

Question: What does the source list for `Cc1nn(C)c(Oc2ccccc2)c1C=NOCc1ccc(C(=O)OC(C)(C)C)cc1`?
Answer: AC50 [1]: 0.00454 µM (active); AC50 [2]: 0.00403 µM (active); AC50 [3]: 7.65 µM (active)

Question: Which outcome [8] does the source give for `O=C(O)c1ccccc1` here?
Answer: Its outcome is “inactive”.

Question: What about the outcome [9] of the same molecule?
Answer: The outcome was “inactive”.

Question: What about the outcome [10] of the same molecule?
Answer: Its outcome is “inactive”.

Question: And the outcome [1]?
Answer: The outcome was “inactive”.

Question: What about the outcome [2] of the same molecule?
Answer: Its outcome is “inactive”.

Question: For `S=C([S-])NCCNC(=S)[S-].[Mn+2]`, which outcome [8] is on record?
Answer: Its outcome is “inactive”.

Question: And the outcome [9]?
Answer: Its outcome is “inactive”.

Question: What about the outcome [10] of the same molecule?
Answer: The outcome was “inactive”.

Question: What about the outcome [2] of the same molecule?
Answer: Its outcome is “inactive”.

Question: For `CC1(C)C(C=C(Cl)Cl)C1C(=O)OCc1cccc(Oc2ccccc2)c1` (stereo not drawn), which outcome [8] is on record?
Answer: Its outcome is “inactive”.

Question: What about the outcome [9] of the same molecule?
Answer: The outcome was “inactive”.

Question: And the AC50 [10]?
Answer: The AC50 was 20.2 µM (active).

Question: And the outcome [1]?
Answer: The outcome was “inactive”.

Question: And the outcome [2]?
Answer: Its outcome is “inactive”.

Question: And the outcome [3]?
Answer: Its outcome is “inactive”.

Question: With `N#CSCSc1nc2ccccc2s1` as the molecule, how does the AC50 [4] read?
Answer: The AC50 was 3.65 µM (active).

Question: What about the AC50 [5] of the same molecule?
Answer: Its AC50 is 3.18 µM (active).

Question: And the AC50 [6]?
Answer: The AC50 was 5.47 µM (active).

Question: What about the AC50 [7] of the same molecule?
Answer: The AC50 was 4.1 µM (active).

Question: Which results are given for `CCC(C)OC(=O)N1CCCCC1CCO` (stereo not drawn)?
Answer: outcome [4]: inactive; outcome [5]: inactive; outcome [6]: inactive; outcome [7]: inactive
